Test in all cases: protein-binding microarray (PBM); PBM: ~300 nM protein, 6 mM HEPES pH 7.8, 80 mM KCl, 0.5 mM EDTA, 0.5 mM EGTA, 6% glycerol, 35 ng/ul poly-dIdC, 1% milk, 1 h, room temperature; Ap Aiptasia and Nv Nematostella (sea anemones) / Co Capsaspora / Aq Amphimedon (sponge) / Dm Drosophila / Hu human; RHD is the Rel homology domain; high values mean tight binding
What all share (conditions): dsDNA, one strand shown

One experiment addresses T1, GST-Ap-NF-kB RHD (Exaiptasia pallida (Aiptasia), UniProt A0A913YAJ5 2-422).
T1 sequence: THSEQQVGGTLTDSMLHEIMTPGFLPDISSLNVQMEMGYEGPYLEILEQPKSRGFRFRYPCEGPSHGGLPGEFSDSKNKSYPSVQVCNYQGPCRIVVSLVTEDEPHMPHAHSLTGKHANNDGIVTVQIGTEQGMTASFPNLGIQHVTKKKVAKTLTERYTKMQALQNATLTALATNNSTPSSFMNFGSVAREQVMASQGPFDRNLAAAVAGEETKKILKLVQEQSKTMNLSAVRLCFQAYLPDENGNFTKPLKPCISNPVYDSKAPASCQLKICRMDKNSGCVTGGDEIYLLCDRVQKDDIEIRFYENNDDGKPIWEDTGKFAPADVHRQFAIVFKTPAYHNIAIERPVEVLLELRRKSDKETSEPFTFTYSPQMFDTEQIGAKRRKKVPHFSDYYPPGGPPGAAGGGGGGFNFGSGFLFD

The target of experiment [1] is T2, GST-Nv-NF-kB (Cys allele) (Nematostella vectensis, UniProt E5G601 2-411).
T2 sequence: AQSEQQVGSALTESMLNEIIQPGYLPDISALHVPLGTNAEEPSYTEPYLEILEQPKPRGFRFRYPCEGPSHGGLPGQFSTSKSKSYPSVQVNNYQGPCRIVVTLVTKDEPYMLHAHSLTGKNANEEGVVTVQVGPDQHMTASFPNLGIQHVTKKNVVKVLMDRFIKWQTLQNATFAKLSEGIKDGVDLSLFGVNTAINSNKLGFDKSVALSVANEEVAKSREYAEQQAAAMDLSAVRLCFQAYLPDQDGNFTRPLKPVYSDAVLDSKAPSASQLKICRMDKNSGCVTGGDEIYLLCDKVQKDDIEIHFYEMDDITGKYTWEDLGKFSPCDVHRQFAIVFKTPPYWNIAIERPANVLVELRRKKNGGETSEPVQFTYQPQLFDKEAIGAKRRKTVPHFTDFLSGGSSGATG

Experiment [2] has as its target T3, GST-Nv-NF-kB (Ser allele) (Nematostella vectensis, UniProt A7UNT2 2-411).
T3 sequence: T2 sequence with Q21R, C66S, S207N, E215Q, V217A, E225K, A268E, D399E

The target in a further experiment is T4, GST-Co-NF-kB (Capsaspora owczarzaki, UniProt F1ARL5 200-546).
T4 sequence: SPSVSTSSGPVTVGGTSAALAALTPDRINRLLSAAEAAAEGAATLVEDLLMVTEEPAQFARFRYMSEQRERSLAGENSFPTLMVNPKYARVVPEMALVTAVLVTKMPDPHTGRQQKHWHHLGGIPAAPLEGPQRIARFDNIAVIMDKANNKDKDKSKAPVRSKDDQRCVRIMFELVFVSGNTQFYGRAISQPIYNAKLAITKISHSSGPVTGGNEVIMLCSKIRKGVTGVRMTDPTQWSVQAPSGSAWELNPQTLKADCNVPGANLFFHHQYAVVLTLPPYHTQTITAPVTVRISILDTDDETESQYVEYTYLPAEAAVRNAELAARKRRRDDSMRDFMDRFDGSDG

The target in a further experiment is T5, GST-Dm-Relish (Drosophila melanogaster, UniProt Q94527 99-473).
T5 sequence: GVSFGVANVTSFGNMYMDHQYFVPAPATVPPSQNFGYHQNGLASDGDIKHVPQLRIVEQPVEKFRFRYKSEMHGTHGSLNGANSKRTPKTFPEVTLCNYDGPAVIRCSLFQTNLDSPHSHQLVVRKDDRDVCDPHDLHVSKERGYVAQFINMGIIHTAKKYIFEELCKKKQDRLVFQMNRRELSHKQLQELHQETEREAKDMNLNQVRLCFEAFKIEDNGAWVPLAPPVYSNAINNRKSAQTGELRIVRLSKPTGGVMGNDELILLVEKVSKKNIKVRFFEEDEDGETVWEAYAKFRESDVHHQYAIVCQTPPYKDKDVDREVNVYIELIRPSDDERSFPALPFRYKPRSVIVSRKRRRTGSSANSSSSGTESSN

The next experiment addresses T6, GST-Aq-NF-kB (Amphimedon queenslandica, UniProt A9Y5G7 2-389).
T6 sequence: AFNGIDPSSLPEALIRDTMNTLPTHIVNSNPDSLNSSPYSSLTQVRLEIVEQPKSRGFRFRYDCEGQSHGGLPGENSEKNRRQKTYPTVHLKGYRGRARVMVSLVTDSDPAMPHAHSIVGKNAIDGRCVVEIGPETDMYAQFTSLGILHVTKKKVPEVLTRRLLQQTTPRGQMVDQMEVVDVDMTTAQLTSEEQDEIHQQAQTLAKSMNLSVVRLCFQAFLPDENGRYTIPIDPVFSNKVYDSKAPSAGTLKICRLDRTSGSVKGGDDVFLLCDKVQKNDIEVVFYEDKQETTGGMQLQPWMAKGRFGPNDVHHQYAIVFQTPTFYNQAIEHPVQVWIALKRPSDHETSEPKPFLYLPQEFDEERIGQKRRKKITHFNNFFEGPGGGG

Another experiment addresses GST-Hu-p50 (Homo sapiens, UniProt P19838 7-356).

Numbering of substitutions follows the chain as printed.

GST-Hu-p50, sequence (P19838 7-356): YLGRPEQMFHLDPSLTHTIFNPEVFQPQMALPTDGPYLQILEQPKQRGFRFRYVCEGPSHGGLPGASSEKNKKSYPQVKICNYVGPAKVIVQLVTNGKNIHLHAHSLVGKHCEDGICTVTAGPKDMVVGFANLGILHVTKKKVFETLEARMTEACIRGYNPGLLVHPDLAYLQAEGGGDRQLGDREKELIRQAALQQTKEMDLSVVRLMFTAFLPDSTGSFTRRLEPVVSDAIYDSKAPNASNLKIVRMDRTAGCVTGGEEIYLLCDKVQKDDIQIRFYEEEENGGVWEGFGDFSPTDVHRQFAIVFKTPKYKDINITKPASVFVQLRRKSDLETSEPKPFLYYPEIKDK

As for “CCGATTAACATCATGGGGGGAAATGATGTTAATCGGGTCTTGATTCGCTTGACGCTGCTG”, the binding signal was 6.36 z-score with GST-Ap-NF-kB RHD; 6.46 z-score in experiment [1]; 7.43 z-score in experiment [2]; 9.84 z-score in the experiment with GST-Co-NF-kB; 4.25 z-score with GST-Dm-Relish; 5.5 z-score in the experiment with GST-Aq-NF-kB. Besides, the binding signal in the experiment with GST-Hu-p50 stood at 6.02 z-score.

Consider “CCGATTAACATCAAGTTTTCCCCTGATGTTAATCGGGTCTTGATTCGCTTGACGCTGCTG”, for which the binding signal stood at 8.03 z-score with GST-Ap-NF-kB RHD; 8.76 z-score in experiment [1]; 11.2 z-score in experiment [2]; 10.3 z-score with GST-Co-NF-kB; 6.09 z-score with GST-Dm-Relish; 6.59 z-score in the experiment with GST-Aq-NF-kB. Also, the binding signal with GST-Hu-p50 worked out at 6.59 z-score.

“CCGATTAACATCAAAATTCCCAGTGATGTTAATCGGGTCTTGATTCGCTTGACGCTGCTG”: the binding signal with GST-Ap-NF-kB RHD worked out at 3.76 z-score; in experiment [1], 5.07 z-score; in experiment [2] it was 4.98 z-score; in the experiment with GST-Co-NF-kB, 4.87 z-score; with GST-Dm-Relish, 5.12 z-score; with GST-Aq-NF-kB, 4.23 z-score. The sequence further displayed a binding signal in the experiment with GST-Hu-p50 of 4.24 z-score.

In the case of “CCGATTAACATCAGGGGGAATGATGATGTTAATCGGGTCTTGATTCGCTTGACGCTGCTG”, the binding signal with GST-Ap-NF-kB RHD stood at 6.17 z-score; in experiment [1] it was 7.14 z-score; in experiment [2], 7.16 z-score; with GST-Co-NF-kB, 6.6 z-score; with GST-Dm-Relish, 3.1 z-score; with GST-Aq-NF-kB, 4.98 z-score. This sequence also returned a binding signal in the experiment with GST-Hu-p50 of 5.4 z-score.

“CCGATTAACATCAAAAATACCCTTGATGTTAATCGGGTCTTGATTCGCTTGACGCTGCTG”: the binding signal is 5.7 z-score in the experiment with GST-Ap-NF-kB RHD; 9.05 z-score in experiment [1]; 7.74 z-score in experiment [2]; 1.68 z-score with GST-Co-NF-kB; 7.04 z-score in the experiment with GST-Dm-Relish; 7.5 z-score with GST-Aq-NF-kB. In addition, the binding signal in the experiment with GST-Hu-p50 is 6.41 z-score.

On to “CCGATTAACATCAAATAAGTCCCTGATGTTAATCGGGTCTTGATTCGCTTGACGCTGCTG”, for which the binding signal with GST-Ap-NF-kB RHD stood at 4.69 z-score; in experiment [1], 6.71 z-score; in experiment [2], 7 z-score; with GST-Co-NF-kB, 1.42 z-score; in the experiment with GST-Dm-Relish, 5.96 z-score; in the experiment with GST-Aq-NF-kB, 6.24 z-score. Moreover, the binding signal with GST-Hu-p50 turned out to be 4.56 z-score.

In the case of “CCGATTAACATCAGGGGGGTGCATGATGTTAATCGGGTCTTGATTCGCTTGACGCTGCTG”, the binding signal in the experiment with GST-Ap-NF-kB RHD was 4.21 z-score; in experiment [1], 2.54 z-score; in experiment [2], 3.71 z-score; with GST-Co-NF-kB, 3.47 z-score; with GST-Dm-Relish, 4.16 z-score; in the experiment with GST-Aq-NF-kB, 3.59 z-score. The sequence further registered a binding signal in the experiment with GST-Hu-p50 of 3.86 z-score.

Turning to “CCGATTAACATCAAATATTCCCCTGATGTTAATCGGGTCTTGATTCGCTTGACGCTGCTG”, the binding signal turned out to be 8.25 z-score with GST-Ap-NF-kB RHD; 10.7 z-score in experiment [1]; 11 z-score in experiment [2]; 10.1 z-score with GST-Co-NF-kB; 7.22 z-score with GST-Dm-Relish; 8.12 z-score in the experiment with GST-Aq-NF-kB. The sequence also registered a binding signal with GST-Hu-p50 of 6.65 z-score.

“CCGATTAACATCAGGGGAATTTATGATGTTAATCGGGTCTTGATTCGCTTGACGCTGCTG”: the binding signal with GST-Ap-NF-kB RHD was 9.91 z-score; in experiment [1], 11.9 z-score; in experiment [2], 12.9 z-score; with GST-Co-NF-kB, 8.16 z-score; with GST-Dm-Relish, 9.13 z-score; with GST-Aq-NF-kB, 8.72 z-score. The same sequence showed a binding signal in the experiment with GST-Hu-p50 of 7.75 z-score.

On to “CCGATTAACATCACATTTTCCCCTGATGTTAATCGGGTCTTGATTCGCTTGACGCTGCTG”, for which the binding signal with GST-Ap-NF-kB RHD came to 6.76 z-score; in experiment [1], 8.07 z-score; in experiment [2], 10.5 z-score; with GST-Co-NF-kB, 9.7 z-score; with GST-Dm-Relish it was 3.97 z-score; in the experiment with GST-Aq-NF-kB, 5.38 z-score. Moreover, in the experiment with GST-Hu-p50, the binding signal turned out to be 6.01 z-score.

In the case of “CCGATTAACATCAAATGCCCCCCTGATGTTAATCGGGTCTTGATTCGCTTGACGCTGCTG”, the binding signal with GST-Ap-NF-kB RHD was determined as 5.13 z-score; in experiment [1], 4.38 z-score; in experiment [2], 3.91 z-score; with GST-Co-NF-kB it was 5.28 z-score; with GST-Dm-Relish it was 4.71 z-score; with GST-Aq-NF-kB, 5.31 z-score. In the experiment with GST-Hu-p50, this sequence came in with a binding signal of 4.49 z-score.

For “CCGATTAACATCAGGAGTGTCCCTGATGTTAATCGGGTCTTGATTCGCTTGACGCTGCTG”, the binding signal is 2.12 z-score in the experiment with GST-Ap-NF-kB RHD; 2.48 z-score in experiment [1]; 1.44 z-score in experiment [2]; 1.05 z-score in the experiment with GST-Co-NF-kB; 1.23 z-score with GST-Dm-Relish; 4.83 z-score with GST-Aq-NF-kB. In the experiment with GST-Hu-p50, this sequence yielded a binding signal of 1.29 z-score.

For the origin of these results see publication PMC5700166.
